ChEMBL document CHEMBL3988442, “University of Dundee, Small-Polar-MMV Screening Library” (2021)
The whole screen tested about 38,000 compounds, of which about 1,200 (3.2%) showed an effect of 50% or more. The median lay at about -58%. The entries come from a sample that favours strong results as a whole.

test system: Plasmodium falciparum; assay: Calibr Malaria Delayed Death Assay SOP; assay type: functional, organism-based; set-up: scale not given: in the data most compounds retested in dose-response had high values; conditions: concentration 4.99e-06 (unit not given; other assays of the set use mol/L)

Row | Compound | Percent Effect [%]
1 | COc1ccc(OC)c(-n2nnnc2SCC2CCCN(C)C2)c1 (stereo unspecified) | 41.34
2 | CCc1ccccc1OCCN1CC[C@@]2(O)CCNC[C@H]2C1 | -93.81
3 | O=c1oc2ccccc2n1CCCN1CCCC1c1ccc(O)cc1 (stereo unspecified) | 52.75
4 | COc1ccc(F)c(CN2CCCC3(CCN(C(=O)CSC)C3)C2)c1 (stereo unspecified) | -70.9
5 | O=C(c1cccc(CNS(=O)(=O)c2ccccc2F)c1)N1CCCC1 | -96.06
6 | Cc1ccc(C2CN(CCCC#N)CCO2)c(C)c1 (stereo unspecified) | -121.1
7 | O=C(CN1CCCC(c2ccn[nH]2)C1)Nc1nc2c(s1)CCCC2 (stereo unspecified) | 85.91
8 | CCS(=O)(=O)N1CCN(Cc2cccnc2)c2nc(C)ccc2C1.O=C(O)C(F)(F)F.O=C(O)C(F)(F)F | 2.753
9 | O=C(Cc1ccccn1)N1C[C@H]2CN(Cc3ccccn3)C[C@H]2C1 | -76.72
10 | N#Cc1ccc(C2CC(=O)Nc3c2cnn3C2CCCC2)cc1 (stereo unspecified) | 52.33
11 | O=C(NCc1cccs1)[C@@H]1CC[C@@H]2[C@@H](CCN2CC2CCC2)O1.O=C(O)C(F)(F)F | 20.57
12 | COCCN(Cc1cccs1)C(=O)C1CCCN(C(N)=O)C1 (stereo unspecified) | -166.3
13 | CCNc1ncc(CN(CCN(C)C)Cc2ccc(C)s2)cn1 | 37.82
14 | COc1cccc(Cl)c1-c1cc(CN)ccc1F | 65.68
15 | CN1CCN(c2ccc(NC(=O)c3ccccn3)c(C(F)(F)F)c2)CC1 | -41.85
16 | Cc1cnn(CCCNCc2csc(COc3ccccc3)n2)c1 | 70.2
17 | O=S(=O)(Nc1cnn(C2CCOCC2)c1)c1ccc(Br)cc1 | -25.25
18 | Clc1ccc(C2(CNC3=NCCN3)CC2)cc1.I | 82.97
19 | COc1ccc(Cn2nnnc2SCC2CCCN(C)C2)cc1 (stereo unspecified) | 58.9
20 | COc1cc(C(C)NCc2scnc2C)ccc1SC(F)F (stereo unspecified) | 16.99
21 | Clc1ccc(C(CNCc2ccncc2)n2cccn2)cc1 (stereo unspecified) | -53.83
22 | Cn1cc(CNC2CCCOc3c(Cl)cccc32)cn1 (stereo unspecified) | 17.16
23 | CS(=O)(=O)Nc1nn(Cc2ccc(F)cc2)cc1Br | -19.12
24 | CS(=O)(=O)c1ccc(NC(=O)NC2(c3cccc(F)c3)CC2)cc1 | -42.46
25 | COc1cc2c(cc1CNC(=O)C(C)n1ccnc1C(C)C)CCC2 (stereo unspecified) | 59.1
26 | CC(C)(CNC(=O)C(C)(C)c1ccccc1F)C(N)=O | -90.26

Row | Compound | Percent Effect [%]
27 | CN(C)CC1COCCN1C(=O)C1(c2cccs2)CCCC1.O=CO (stereo unspecified) | 30.77
28 | CCN1Cc2nc(OC)c(CNC(=O)C3CCCN(C)C3)cc2C1=O (stereo unspecified) | -47.23
29 | Cc1cccc(CNC2CCCc3c2cnn3C)c1.Cl (stereo unspecified) | -40.76
30 | CN(Cc1ccncc1)CC1CCCN(CCc2ccc(Cl)cc2)C1 (stereo unspecified) | -30.31
31 | O=C(NCC(O)C1CC1)Nc1cnn(Cc2ccccc2)c1 (stereo unspecified) | -47.94
32 | Cn1cc(C(NCCc2ccccn2)c2cccc(F)c2)cn1 (stereo unspecified) | -2.846
33 | Cc1noc(C)c1CN1C[C@H]2CN(Cc3cccc(F)c3)C[C@H]2C1.O=C(O)C(F)(F)F.O=C(O)C(F)(F)F | 53.22
34 | CNc1cncc(C2CCCN2Cc2cccc(C)n2)n1 (stereo unspecified) | -46.34
35 | CCc1nc(CCNC(=O)Nc2cccc(C(=O)NC)c2C)cs1 | -100.3
36 | CCc1nc(CC2CN(c3ncnc4sc(C)c(C)c34)CCO2)no1 (stereo unspecified) | -116.3
37 | COC(=O)CCNC(=O)c1cc(-c2ccc(OC)cc2)nn1C | -127.7
38 | Clc1cccc(CNC2CCN(CCc3ccncc3)CC2)c1 | 91.89
39 | CC(C(=O)Nc1ccc(N2CCCCC2)nc1)n1ccnc1 (stereo unspecified) | -81.15
40 | CC(c1nc(C(C)(C)C)no1)S(=O)(=O)CC(=O)N(C)C (stereo unspecified) | -171.7
41 | CC(C)Oc1ccc(CNC(=O)c2cc(C(N)=O)cs2)cc1F | -80.32
42 | CC(C)OCCC(=O)NCC(c1c(F)cccc1F)N(C)C (stereo unspecified) | -18.53
43 | CN(Cc1ccco1)[C@@H]1CN(Cc2ccccn2)C[C@@H]2CCCO[C@@H]21.O=C(O)C(F)(F)F.O=C(O)C(F)(F)F.O=C(O)C(F)(F)F | 29.58
44 | C[C@@H]1CN(C(=O)c2cc(Cn3ccc4ccccc43)[nH]n2)C[C@H](C)O1 | -126.8
45 | COc1c(F)cc(-c2cccc3c2OC(CN)C3)cc1F (stereo unspecified) | 35.23
46 | Clc1ccc(N2CCN(CCCN3CCCCC3)CC2)nc1 | 68.33
47 | COCCCN(CCOC)C(=O)Nc1ccc(Br)cc1 | -39.78
48 | CCc1ccc2nc(C)cc(C(=O)N[C@@H]3CNC[C@H]3O)c2c1 | -23.23
49 | Cc1nn(C)c(C)c1CN(C)C(C(=O)O)c1ccc(F)cc1F (stereo unspecified) | -28.09
50 | Cc1noc(C)c1CN1C[C@@H]2COC[C@]2(COc2ccc(C#N)cn2)C1 | -26.6
51 | Cn1cc(CN2C[C@@H]3CCC[C@@H](OCc4cccnc4)[C@@H]3C2)cn1 | -83.15
52 | O=c1[nH]c(NC2CCCC2)nc2nccc(-c3ccco3)c12 | 71.56

Row | Compound | Percent Effect [%]
53 | O=C1CC(N2CCN(c3ccc(F)cc3)CC2)C(=O)N1Cc1cccs1 (stereo unspecified) | -39.99
54 | COc1cccc(CN2CCCC2c2c(C)nn(C)c2C)c1 (stereo unspecified) | 21.41
55 | CCN(CC)c1ccc(-c2ccc(C)c(S(N)(=O)=O)c2)nn1 | -97.64
56 | Cc1ccccc1C(=O)N1CCO[C@H]2[C@H](OCCN(C)C)CC[C@@H]21.O=C(O)C(F)(F)F | -35.41
57 | Cc1ccsc1C(Cc1ccccc1)NC(=O)CSCC(N)=O (stereo unspecified) | -15.45
58 | O=C(c1cccc2c1OCO2)N1CCCC(n2ccnc2)C1 (stereo unspecified) | -40.58
59 | CCN1CCC(N2C[C@@H](C(=O)O)[C@H](c3cccc(OC)c3)C2)CC1 | -103.5
60 | O=C(CCNS(=O)(=O)c1ccc(F)cc1)NCc1ccoc1 | -96.77
61 | NC(=O)Cn1ccnc1C1CCCN(Cc2ccccc2OC(F)F)C1 (stereo unspecified) | -1.798
62 | CCS(=O)(=O)N1CCC2(CC1)c1ncc(-c3cccnc3)n1CCN2C | -142.7
63 | CCc1[nH]c2c(CNc3cc(C)nc(NC)n3)cc(C)cc2c1C | 84.97
64 | Cc1cccc2c(CCNC(=O)NCC[S+](C)[O-])c[nH]c12 (stereo unspecified) | -101.3
65 | Cc1nc2ccnn2c(C)c1CCC(=O)N1CCSCC1 | -118.8
66 | Cc1ccc(OCCC(=O)N2CCCC(n3nc(C)nc3C)C2)cc1 (stereo unspecified) | 0.003662
67 | CC(C)CNC(=O)CSC1CCc2ccccc2NC1=O (stereo unspecified) | -170.7
68 | CN(C)CCNC(=O)C1Cc2nc(-c3ccsc3)sc2N1CC1CC1.O=C(O)C(F)(F)F (stereo unspecified) | 9.733
69 | Cc1ncnc(N2CCCN(c3nc4ccccc4s3)CC2)c1C | -444.8
70 | Cc1ccc(C(CNCc2cccc3c2OCO3)N2CCOCC2)o1 (stereo unspecified) | 65.56
71 | O=C1CN(S(=O)(=O)CC(F)(F)F)CC(O)CN1CCCc1ccccc1 (stereo unspecified) | -64.11
72 | COc1ccc(C[C@H]2CN(C(=O)c3ccncc3)CC[C@@H]2OC)cc1.O=C(O)C(F)(F)F | -34.29
73 | CCN(C(C)c1cccc(O)c1)S(=O)(=O)c1cccnc1 (stereo unspecified) | 75.64
74 | Cc1noc([C@@H]2C[C@@H]3CCN(c4nnc(C)s4)C[C@H]3O2)n1.O=C(O)C(F)(F)F | -44.29
75 | CN(C)CCN(C)C[C@@H]1CN(Cc2cccc(O)c2)C[C@@H]1CO | -40.55
76 | CCOc1ccc(Cl)cc1CCNC(=O)Cn1nc(C)ccc1=O | -103.1
77 | O=S(=O)(NCc1ccc(S(=O)(=O)N2CCCC2)s1)c1ccc(Cl)cc1 | -58.72
78 | CSCc1cc(F)ccc1CNCc1cccnc1 | 1.167

Row | Compound | Percent Effect [%]
79 | CC(C)NC(=O)N1CCCC2(CC(C(=O)Nc3ccccc3)=NO2)C1 (stereo unspecified) | -67.17
80 | CC(C)N(CCCNC(=O)C1CCOCC1)S(C)(=O)=O | -53.5
81 | CN(C)CC(=O)N1CCc2sc(C(=O)NCC3CC3)cc21.O=C(O)C(F)(F)F | -49.99
82 | CN(C)[C@@H]1CCN(c2ncccn2)[C@H]1Cc1ccncc1.O=C(O)C(F)(F)F.O=C(O)C(F)(F)F | -10.95
83 | O=C(O)Cc1cnc(-c2c(Cl)cccc2Cl)s1 | -103
84 | Cc1nc(C)n(CC2CCCN(Cc3ncc(C(C)(C)C)o3)C2)n1 (stereo unspecified) | -87.32
85 | CCn1c(CN(C)Cc2csc(C)n2)nc2cc(F)ccc21 | 60.85
86 | CN(Cc1ccco1)[C@@H]1CN(Cc2cccnc2)[C@@H]2CCCO[C@H]12.O=C(O)C(F)(F)F.O=C(O)C(F)(F)F.O=C(O)C(F)(F)F | -47.89
87 | CCNc1ncc(CN(Cc2ccccc2)CC(C)CO)cn1 (stereo unspecified) | -11.14
88 | CN(CCCC1CCCO1)C(=O)c1cccc(C#N)c1 (stereo unspecified) | -170.6
89 | NC(=O)[C@H]1CCCN(c2nccc(-c3c[nH]nc3-c3cccnc3)n2)C1 | -58.34
90 | CCCn1nnc(NCc2cc(Br)cc(Br)c2OC)n1 | -108.1
91 | C1CCC(c2nc3c(c(N4CC(N5CCOCC5)C4)n2)CCNCC3)C1 | -121.5
92 | CC(C)c1nn(C)c(N(C)C)c1CNCC(O)c1ccccc1F (stereo unspecified) | -90.64
93 | Cc1ccc(Cl)c(C)c1NC(=O)N1CCCN(Cc2ccccn2)CC1 | -12.1
94 | Cc1ccc(C)n1-c1c(C(=O)NCC(c2ccsc2)N(C)C)cnn1C (stereo unspecified) | -29.69
95 | CSc1nc2ccsc2c(=O)n1CC(=O)N1CCCCC1C (stereo unspecified) | -137.7
96 | O=C(NCc1cccnc1N1CCCC(O)C1)c1ccsc1 (stereo unspecified) | -31.1
97 | CC(C)N(C)CC(=O)NCc1ccccc1N1CCN(C)CC1 | 43.49
98 | Cn1cc(CN(C(=O)c2ccc3ncsc3c2)C2CC2)cn1 | -137
99 | CCC(NC(=O)CC(F)(F)F)c1ccccc1OCC(=O)N1CCCC1 (stereo unspecified) | 15.61
100 | CC(C)C(NC(=O)NCCNc1ccccn1)c1cccs1 (stereo unspecified) | 11.18
101 | Cn1ccnc1CNC[C@H]1Cn2cc(-c3ccccc3)nc2CO1 | 55.94
